In PubChem BioAssay (NCI):
The panel holds about 83,000 compounds, 20% with a hit somewhere; the sample as a whole holds those more often.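 Cell lines were cultured in 96-well plates, exposed to a single compound concentration, and assessed for percent growth 48 hours later.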 Active and inactive are the calls of the source. How the source made its calls: active means growth percent below 10; inactive means the rest.

What follows are molecules tested on RXF 393 renal (assay: NCI-60 one-dose screen, 48 h (100 = growth as untreated, 0 = no growth, -100 = all killed)). Settings: 10 µM unless noted.

| SMILES | growth |
| --- | --- |
| O=C(/C=C/c1ccc2ccccc2c1)Nc1ncc(Cc2ccccc2)s1 | 93.3% (inactive) |
| O=C1c2cc3c(cc2-c2c1c1ccc(F)cc1c(=O)n2CCCN1CCOCC1)OCO3 | 70.6% (inactive) |
| C=C1CC[C@@H](C(=O)OC)Cc2nc(C)ccc21 | 118% (inactive) |
| CCN1CCN(C(=O)[C@]23CCC(C)(C)C[C@@H]2C2=CC[C@@H]4[C@@]5(C)C/C(=C/c6cccnc6)C(=O)C(C)(C)[C@@H]5CC[C@@]4(C)[C@]2(C)CC3)CC1 | -7.84% (active) |
| Nc1c(C(=O)Nc2cccc3ccccc23)sc2nc3c(cc12)CCCC3 | 27.4% (inactive) |
| CC(C)(C)c1cc(-n2c(-c3ccc(Cl)cc3)nc3cc(C(=O)Nc4ccc(Cl)cc4)ccc32)n[nH]1 | 65.7% (inactive) |
| Fc1ccc(Nc2nnc(-c3ccc(Cl)cc3)o2)cc1 | 100% (inactive) |
| O=C1/C(=C\c2ccc(Br)o2)SC(=S)N1CCc1ccc(O)cc1 | 51.9% (inactive) |
| CC(=O)c1c(C)[nH]c(-c2nc3ccc(N4CCN(C)CC4)cc3[nH]2)c1-c1ccc2c(c1)OCCO2 | 49.2% (inactive) |
| COc1ccc2[nH]c(-c3ccc(Cl)cc3)cc(=O)c2c1 | 111% (inactive) |
| CCC1C(=O)COC1=O (stereo unspecified) | 122% (inactive) |
| COc1ccc(O)c(-c2cc(-c3ccc(Cl)cc3)c(C#N)c(=O)[nH]2)c1 | 84.5% (inactive) |
| C=C(C)[C@@H]1CC[C@]2(C)[C@H](CC[C@@H]3[C@H]4[C@H]5OC[C@@]4(CCC5(C)C)CC[C@]32C)[C@@]1(C)CCCN | 17.4% (inactive) |
| CN1CCN(CCOc2ccc(-c3cnc4c(-c5cccc(F)c5)cnn4c3)cc2)CC1 | 66.3% (inactive) |
| Cc1cc(N(CCNc2ccnc3cc(Cl)ccc23)Cc2ccco2)nc(Cl)n1 | -79.8% (active) |
| COc1ccc(CCN2C(=O)C(C)(C)SC2=S)cc1OC | 109% (inactive) |
| Cc1cc2nc3c4cc(O)ccc4n(CCN(C)C)c3nc2cc1C | -54% (active) |
| CCCCC(=O)OC1CCCCC1C (stereo unspecified) | 93.4% (inactive) |
| COc1ccc2c(c1)c(-c1nc(-c3c[nH]c4ncccc34)cs1)cn2CCCN1CCCCC1 | 35.9% (inactive) |

| SMILES | growth |
| --- | --- |
| CC(=O)c1c(C)[nH]c(-c2nc3ccc(N4CCN(C)CC4)cc3[nH]2)c1-c1ccc(OCC2CCOCC2)cc1 | 31.1% (inactive) |
| Cc1nc([P+](c2ccccc2)(c2ccccc2)c2ccccc2)c(Sc2sc(-c3ccccc3)nc2[P+](c2ccccc2)(c2ccccc2)c2ccccc2)o1 | 26.7% (inactive) |
| NNC(=O)c1nc2ccccc2[nH]1 | 124% (inactive) |
| O=P(O)(c1ccccc1)c1ccccc1I | 102% (inactive) |
| COc1ccc(OC)c(-c2c(C#N)c(-c3ccco3)nc3c2c(-c2ccccc2)nn3-c2ccccc2)c1 | 99.8% (inactive) |
| CNC(=O)c1cc(Oc2ccc3nc(NC(=O)Nc4ccc(Cl)cc4)sc3c2)ccn1 | 50.8% (inactive) |
| Clc1cc(Cl)cc(Nc2ccc3c(OCCCN4CCOCC4)cccc3n2)c1 | 53.5% (inactive) |
| N#CC1=C(N)Oc2c(c(N)nn2-c2ccccc2)C1c1ccc(Cl)cc1Cl (stereo unspecified) | 109% (inactive) |
| CC(C)(C)c1ccc(OCCCCCCCN2CCNCC2)cc1 | 28.2% (inactive) |
| Cc1cc(Cl)nc(N(CCCNc2ccnc3cc(Cl)ccc23)Cc2ccco2)n1 | 26.6% (inactive) |
| CC1(C)NCCC[C@]2(C)[C@H]3CC[C@@H]4[C@H]5[C@H](C(=O)/C=C/c6ccccn6)CC[C@]5(CO)CC[C@@]4(C)[C@]3(C)CC[C@@H]12 | 56.7% (inactive) |
| NCCNc1nc(-c2ccccc2)nc2nc(-c3ccccc3)oc12 | 85.9% (inactive) |
| COc1cnc2c(c1)C(=O)c1c-2n(CCCNC(C)C)c(=O)c2cc([N+](=O)[O-])ccc12 | -80.7% (active) |
| COc1cnc2c(c1)C(=O)c1c-2n(CCCNC2=NCCS2)c(=O)c2cc([N+](=O)[O-])ccc12 | -2.16% (active) |
| CCC(c1ccc(OC)cc1)C(CC)c1ccc(O)c(CN2CCCCC2)c1 (stereo unspecified) | 53.7% (inactive) |
| COc1cc2nc(Cl)nc(Nc3cccc(C(=O)/C=C/c4ccccc4)c3)c2cc1OC | 68.4% (inactive) |
| CC1(C)C(=O)/C(=C\c2ccco2)C[C@]2(C)[C@H]3CC[C@@H]4[C@@H](C(=O)/C=C/c5ccco5)CC[C@@]4(C)[C@]3(C)CC[C@@H]12 | 101% (inactive) |
| CCCC1CCCCN1C(=O)OCC(C)C (stereo unspecified) | 119% (inactive) |
| Cc1ccc(-c2nn(Cc3cn(-c4cc(C)nc5ccccc45)nn3)c3ncnc(N)c23)cc1 | 27.3% (inactive) |

What follows are molecules tested on SF-268 CNS in the same assay as above. Settings: 10 µM unless noted.

| SMILES | growth |
| --- | --- |
| O=C(/C=C/c1ccc2ccccc2c1)Nc1ncc(Cc2ccccc2)s1 | 73.8% (inactive) |
| O=C1c2cc3c(cc2-c2c1c1ccc(F)cc1c(=O)n2CCCN1CCOCC1)OCO3 | 43.3% (inactive) |
| C=C1CC[C@@H](C(=O)OC)Cc2nc(C)ccc21 | 109% (inactive) |
| CCN1CCN(C(=O)[C@]23CCC(C)(C)C[C@@H]2C2=CC[C@@H]4[C@@]5(C)C/C(=C/c6cccnc6)C(=O)C(C)(C)[C@@H]5CC[C@@]4(C)[C@]2(C)CC3)CC1 | 37.6% (inactive) |
| Nc1c(C(=O)Nc2cccc3ccccc23)sc2nc3c(cc12)CCCC3 | 50.1% (inactive) |
| CC(C)(C)c1cc(-n2c(-c3ccc(Cl)cc3)nc3cc(C(=O)Nc4ccc(Cl)cc4)ccc32)n[nH]1 | 69.7% (inactive) |
| Fc1ccc(Nc2nnc(-c3ccc(Cl)cc3)o2)cc1 | 99.3% (inactive) |
| O=C1/C(=C\c2ccc(Br)o2)SC(=S)N1CCc1ccc(O)cc1 | 96% (inactive) |
| CC(=O)c1c(C)[nH]c(-c2nc3ccc(N4CCN(C)CC4)cc3[nH]2)c1-c1ccc2c(c1)OCCO2 | 68.8% (inactive) |
| COc1ccc2[nH]c(-c3ccc(Cl)cc3)cc(=O)c2c1 | 98.2% (inactive) |
| CCC1C(=O)COC1=O (stereo unspecified) | 101% (inactive) |
| COc1ccc(O)c(-c2cc(-c3ccc(Cl)cc3)c(C#N)c(=O)[nH]2)c1 | 85.2% (inactive) |
| C=C(C)[C@@H]1CC[C@]2(C)[C@H](CC[C@@H]3[C@H]4[C@H]5OC[C@@]4(CCC5(C)C)CC[C@]32C)[C@@]1(C)CCCN | 92.1% (inactive) |
| CN1CCN(CCOc2ccc(-c3cnc4c(-c5cccc(F)c5)cnn4c3)cc2)CC1 | 80.4% (inactive) |
| Cc1cc(N(CCNc2ccnc3cc(Cl)ccc23)Cc2ccco2)nc(Cl)n1 | 30.9% (inactive) |
| COc1ccc(CCN2C(=O)C(C)(C)SC2=S)cc1OC | 94.7% (inactive) |
| Cc1cc2nc3c4cc(O)ccc4n(CCN(C)C)c3nc2cc1C | 9.22% (active) |
| CCCCC(=O)OC1CCCCC1C (stereo unspecified) | 98.7% (inactive) |
| COc1ccc2c(c1)c(-c1nc(-c3c[nH]c4ncccc34)cs1)cn2CCCN1CCCCC1 | 52.7% (inactive) |

| SMILES | growth |
| --- | --- |
| CC(=O)c1c(C)[nH]c(-c2nc3ccc(N4CCN(C)CC4)cc3[nH]2)c1-c1ccc(OCC2CCOCC2)cc1 | 54.3% (inactive) |
| Cc1nc([P+](c2ccccc2)(c2ccccc2)c2ccccc2)c(Sc2sc(-c3ccccc3)nc2[P+](c2ccccc2)(c2ccccc2)c2ccccc2)o1 | 18.2% (inactive) |
| NNC(=O)c1nc2ccccc2[nH]1 | 102% (inactive) |
| O=P(O)(c1ccccc1)c1ccccc1I | 99.8% (inactive) |
| COc1ccc(OC)c(-c2c(C#N)c(-c3ccco3)nc3c2c(-c2ccccc2)nn3-c2ccccc2)c1 | 96.2% (inactive) |
| CNC(=O)c1cc(Oc2ccc3nc(NC(=O)Nc4ccc(Cl)cc4)sc3c2)ccn1 | 56.2% (inactive) |
| Clc1cc(Cl)cc(Nc2ccc3c(OCCCN4CCOCC4)cccc3n2)c1 | 48.4% (inactive) |
| N#CC1=C(N)Oc2c(c(N)nn2-c2ccccc2)C1c1ccc(Cl)cc1Cl (stereo unspecified) | 92% (inactive) |
| CC(C)(C)c1ccc(OCCCCCCCN2CCNCC2)cc1 | 59.5% (inactive) |
| Cc1cc(Cl)nc(N(CCCNc2ccnc3cc(Cl)ccc23)Cc2ccco2)n1 | 52.5% (inactive) |
| CC1(C)NCCC[C@]2(C)[C@H]3CC[C@@H]4[C@H]5[C@H](C(=O)/C=C/c6ccccn6)CC[C@]5(CO)CC[C@@]4(C)[C@]3(C)CC[C@@H]12 | 78.7% (inactive) |
| NCCNc1nc(-c2ccccc2)nc2nc(-c3ccccc3)oc12 | 73.3% (inactive) |
| COc1cnc2c(c1)C(=O)c1c-2n(CCCNC(C)C)c(=O)c2cc([N+](=O)[O-])ccc12 | -61.2% (active) |
| COc1cnc2c(c1)C(=O)c1c-2n(CCCNC2=NCCS2)c(=O)c2cc([N+](=O)[O-])ccc12 | -39.4% (active) |
| CCC(c1ccc(OC)cc1)C(CC)c1ccc(O)c(CN2CCCCC2)c1 (stereo unspecified) | 86.1% (inactive) |
| COc1cc2nc(Cl)nc(Nc3cccc(C(=O)/C=C/c4ccccc4)c3)c2cc1OC | 85.9% (inactive) |
| CC1(C)C(=O)/C(=C\c2ccco2)C[C@]2(C)[C@H]3CC[C@@H]4[C@@H](C(=O)/C=C/c5ccco5)CC[C@@]4(C)[C@]3(C)CC[C@@H]12 | 78.7% (inactive) |
| CCCC1CCCCN1C(=O)OCC(C)C (stereo unspecified) | 96.1% (inactive) |
| Cc1ccc(-c2nn(Cc3cn(-c4cc(C)nc5ccccc45)nn3)c3ncnc(N)c23)cc1 | 35.8% (inactive) |
